aSyn UTR act: Activators working through SNCA 5'UTR binding (MLPCN). alpha-synuclein 5'UTR reporter, activators screen. activity score, % (tested at 7.5 µM), hits read low. 300,000 compounds, 7.1% hits; in the data active = activity score below about -60%
* hit, by the source's call. Not all results are given here.

SMILES	aSyn UTR act
CC(C)CC1c2[nH]c3ccccc3c2CCN1C(=O)c1cnccn1 (configuration not stated)	-95*
Cc1nn(-c2ccccc2)c(C)c1C(=O)NCCc1ccccc1	-82*
Cc1ccc(C(=O)Nn2cnc3ccccc3c2=O)cc1C	-115*
Cc1cccc2nc(COc3ccc4ccccc4c3Br)cn12	-203*
COc1cccc2cc(CC(=O)c3cc(C)ccc3C)c(=O)oc12	-116*
CCCC(=O)Nc1nc(-c2ccccc2)ns1	-152*
Cc1cccc(C(=O)Nc2ccc3ccccc3c2)c1	-111*
CC(C)C1N=C(c2ccc3c(c2)OCO3)CC(c2ccccc2O)N1 (configuration not stated)	-300*
CC(=O)COc1ccc2c3c(c(=O)oc2c1C)CCCCC3	-120*
CCCOc1ccc(-c2csc(N)n2)cc1[N+](=O)[O-]	-81*
Cc1ccc(-c2nc3ccccc3o2)cc1NC(=S)NC(=O)c1cc2ccccc2o1	-111*
S=C(Nc1ccc(Nc2ccccc2)cc1)NN1CCOCC1	-99*
COc1ccc(C(=O)N/N=C/c2sc3ccccc3c2O)cc1	84
CCc1ccc(C(O)(CC(C)C)C(CN2CCOCC2)c2ccccc2)cc1 (configuration not stated)	57
CCOC(=O)c1cc(C(=O)Nc2ccc(C)c(F)c2)nn1C	-224*
CC1CCCCN1CCNC(=O)c1ccc2c(=O)n(CCc3ccccc3)c(=O)[nH]c2c1 (configuration not stated)	-79*
O=C(N/N=C/c1ccc2nccnc2c1)c1ccccc1O	-150*
Cn1ncc(Cl)c1C(=O)Nc1ccc2c(c1)CCC2	-138*
Nc1c(C(=O)Nc2ccc3c(c2)OCCO3)nnn1Cc1ccc(Br)cc1	-220*
O=C(Nc1ccc2c(c1)OCO2)c1cc(-c2ccc(O)cc2)on1	-158*
O=c1c2ccccc2oc2cc(C#Cc3ccccn3)ccc12	-67*
Nc1cc(Cl)ccc1Oc1ccc2ccccc2c1	-138*
COC(=O)C1CC23C=CCN4CCC5(c6ccccc6NC15C2C)C43 (configuration not stated)	94
O=C(CCl)Oc1ccc2occ(C(=O)c3cccs3)c2c1	-193*
FC(F)(F)c1cnc2c(-c3ccccc3)n[nH]c2c1	-130*
SMILES	aSyn UTR act
O=C(/C=C/c1ccc(O)c(O)c1)c1ccccc1O	-293*
c1ccc(-n2ncc3c(N4CCCCC4)ncnc32)cc1	94
CN(C)/C=C1\N=C(c2ccc(Cl)cc2Cl)OC1=O	-149*
CNc1nc(-c2ccc3c(c2)CCN3C(=O)CC(C)(C)C)c(C)s1	-118*
Cn1c(/C(C#N)=C/c2ccc(O)cc2)nc2ccccc21	-126*
Cc1ccc(O)c(-c2cc(-c3ccccc3F)[nH]n2)c1	-115*
FC(F)Oc1ccccc1/C=N/Nc1nc2ccccc2o1	-165*
CC(=O)n1nc(-c2ccco2)nc1SCc1ccccc1	-89*
CCC(C)(C)c1ccc2c(c1)C(=O)c1ccccc1C2=O	-71*
CC(C)=CC(=O)Nc1nc2ccc([N+](=O)[O-])cc2s1	-83*
COC(=O)c1c(NC(=O)CN2CCOCC2)sc2c1CCC(C)C2 (configuration not stated)	-123*
Cn1c(-c2nnn(-c3ccc(F)cc3)n2)cc2ccccc21	-156*
O=[N+]([O-])c1ccc(O)c(/C=N/n2cnc3ccccc32)c1	-67*
Cc1cccc(C(=O)Nc2sc(C)c(-c3ccccc3)c2C#N)c1	-260*
O=C(Nc1ccc2oc(-c3ccccc3)nc2c1)c1ccc2c(c1)OCCO2	-66*
CC(=O)c1cccc(NC(=S)NC(=O)c2cncc(Br)c2)c1	-109*
CCCC(=O)c1ccc(N2CCCCC2)c(F)c1	-126*
COC(=O)c1sc(NC(=O)c2ccoc2C)nc1C	-136*
NS(=O)(=O)c1ccc(N/N=C/C=C/c2ccccc2[N+](=O)[O-])cc1	-177*
CCOc1ccc(Nc2nc3cc(S(=O)(=O)N(CC)CC)ccc3o2)cc1	78
Oc1c(CN2CCN(c3ccccn3)CC2)cc(Cl)c2cccnc12	92
CCOc1ccc2nc(NC(=O)C3(C)CC3(Br)Br)sc2c1 (configuration not stated)	-128*
COc1ccc2[nH]c(=O)c(CN(Cc3cccs3)S(=O)(=O)c3cccc4nsnc34)cc2c1	76
CCN(CC)S(=O)(=O)c1ccc(/C=C/C(=O)Nc2cccc(F)c2)cc1	-83*
CCN1CCN(Cc2ccc(NC(=O)c3ccc(C)c(NC(=O)N4CCNC4=O)c3)cc2C(F)(F)F)CC1	60
SMILES	aSyn UTR act
CC(Nc1ccc2c(c1)OCCO2)C(=O)N1CCc2ccccc21 (configuration not stated)	-65*
CN1CCN(Cn2cc(/C=C/C(=O)c3ccccc3)c3ccccc32)CC1	-312*
CCc1nc2oc3ccccc3c(=O)c2cc1C(=O)OC	-156*
C/C(=N\O)c1ccc2c3c([nH]c2c1)CCCC3	-80*
CSc1ccccc1OCc1cc(C(=O)N(C)Cc2ccncn2)no1	-81*
O=C(Nc1ccc2c(c1)OCCO2)C(=O)NC1CC1	-74*
CC(C)[C@H](NC(=O)c1ccccc1Cl)C(=O)Nc1nc(-c2ccccn2)cs1	64
